Results reported in the supplement of paper PMC4237247.

What follows are compounds tested on HeLa (assay: percent cells in G1/S phase; higher = more G1/S content). Conditions: 10 µM; 20 h; hit class: G2/M-phase inhibitor.
Experimental: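 HTS of 79,827 drug-like compounds at 10 uM. HeLa cells in 384-well plates were treated for 20 h, fixed, stained with Vybrant DyeCycle Green and scanned on an Acumen eX3 cytometer to give per-well cell cycle profiles. Only G2/M hits (>=67% G2/M) are listed.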

SMILES	percent cells in G1/S phase [%]
CN1Cc2c(ccc3c2OCO3)[C@@H]2[C@H]1c1cc3c(cc1C[C@@H]2O)OCO3 [Chelidonine monohydrate (+)]	19.8
